Bioassay records (PubChem)
CHT allo act: CHT positive allosteric modulators, primary screen, cell-based, membrane potential dye, choline EC20; CHT-expressing cells; hits give high values; LV-AA mutant CHT in HEK293 cells; B-score at 10 µM; 310,000 compounds, 0.49% hits; AID 488977, 2010;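 active = initial fluorescence not abnormally high and integrated response B-score, plate-corrected, over 3 SD above library mean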
Target sequence (Q9GZV3 whole entry, looked up): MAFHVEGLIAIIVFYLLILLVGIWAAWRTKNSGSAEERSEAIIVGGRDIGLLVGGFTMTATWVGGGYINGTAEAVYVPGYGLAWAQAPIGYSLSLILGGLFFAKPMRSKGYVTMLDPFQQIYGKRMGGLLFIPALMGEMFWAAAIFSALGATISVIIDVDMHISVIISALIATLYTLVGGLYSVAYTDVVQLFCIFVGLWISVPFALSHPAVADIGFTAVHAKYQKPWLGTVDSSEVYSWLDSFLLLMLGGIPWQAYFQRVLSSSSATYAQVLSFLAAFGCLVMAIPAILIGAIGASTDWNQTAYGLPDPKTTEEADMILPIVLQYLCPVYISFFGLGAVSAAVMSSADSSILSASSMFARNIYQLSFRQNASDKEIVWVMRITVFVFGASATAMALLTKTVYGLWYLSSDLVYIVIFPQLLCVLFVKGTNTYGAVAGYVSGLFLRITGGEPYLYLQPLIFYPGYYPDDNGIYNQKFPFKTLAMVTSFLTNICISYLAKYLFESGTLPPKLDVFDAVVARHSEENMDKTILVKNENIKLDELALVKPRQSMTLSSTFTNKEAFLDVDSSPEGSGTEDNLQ
PGE2 EP2 inh: human EP2 receptor antagonists, primary screen, TR-FRET cAMP, C6 glioma cells; inhibition, % at 25 µM; C6 glioma cells expressing human EP2; cells stimulated with saturating PGE2; 260,000 compounds, 0.52% hits; Prostaglandin E2 receptor EP2 subtype (Homo sapiens), P43116;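 active = percent inhibition above 40 after rounding to a whole number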;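 also: rat C6 glioma host cells with rolipram phosphodiesterase inhibitor present; the protocol text gives 20 µM as final concentration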
EP2 mod: EP2 receptor modulators, cAMP readout, primary screen, cell-based, HTRF cAMP, PGE2 stimulation; EP2-expressing cells, cAMP HTRF FRET, PGE2 co-stimulation; 260,000 compounds, 0.83% hits; induction, % at 25 µM; Prostaglandin E2 receptor EP2 subtype (Homo sapiens), P43116; AID 940, 2007;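 active = compounds whose cAMP rise, as percent of the full-agonist control response, exceeds 60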;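 also: rat C6 glioma line stably carrying human EP2 under a CMV promoter; the protocol text gives 20 µM as final concentration; 100% = response of wells given 1 µM PGE2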
CHT inh: inhibitors of human choline transporter CHT; High affinity choline transporter 1 (Homo sapiens), Q9GZV3; CHT-expressing cells, membrane potential dye, choline response; hits give low values; B-score at 10 µM; 310,000 compounds, 0.86% hits; AID 488975, 2010;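 active = B-score over 3 SD under the library average, and starting fluorescence ratio not unusually high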;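 also: choline stimulus applied at its EC90 after an EC20 pre-addition; B-score computed on integrated fluorescence ratio after choline addition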
CHT act confirm: CHT activators, confirmation, cell-based, membrane potential dye, duplicate. shares compounds with CHT allo act. CHT-expressing cells, membrane potential dye fluorescence (FDSS); % of choline EC20–EC90 response window; HEK293 expressing CHT LV-AA mutant; choline added at its EC20. activation, % at 10 µM. 2,500 compounds, 91% hits. AID 504833, 2011;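 active = primary screen active, with duplicate mean activation above negative control mean plus 3 SD, cut at about 11% in these data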
HEK293 MP dye: membrane potential response in parental HEK293 cells, counter-screen for CHT activator project, cell-based, membrane potential dye; shares compounds with CHT allo act; membrane potential dye fluorescence (FDSS); measured after EC20 choline addition; ratio readout change at 10 µM, hits read low; 2,500 compounds, 62% hits;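 active = duplicate-averaged ratio beyond 3 SD from buffer wells, up or down, though filed actives are nearly all decreases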
Active calls of the source: *; i = inactive; nt = no result shown. Shown are actives, neighbours in structure and some others; about 2.1% of the full set was active somewhere.

SMILES	CHT allo act	PGE2 EP2 inh	EP2 mod	CHT inh	CHT act confirm	HEK293 MP dye
Cc1cc(N2CCCC2)nc2c(C)cccc12	i	7	42	i	nt	nt
Cc1ccc(Cn2ccc(=O)c(OCc3ccccc3)c2C)cc1	i	10	-32	i	nt	nt
COc1ccc(-c2noc(CSc3nc4ccccc4c(=O)n3-c3ccccc3)n2)cc1OC	i	16	16	i	14*	i
CN1CCN(Cc2c(O)ccc3occ(C(=O)c4ccccc4)c23)CC1	i	8	1	i	nt	nt
CC[n+]1c(/C=C/c2ccc(OC)c(OC)c2)ccc2ccccc21	i	nt	nt	i	nt	nt
COc1cc2c(cc1OC)-c1cc(Nc3ccc(C)cc3)nc(=O)n1CC2	i	nt	nt	i	nt	nt
COc1ccc(-c2nc(C#N)c(NCCCN3CCOCC3)o2)cc1	i	nt	-19	i	24*	-21*
N#Cc1cc2c(nc1SCC(=O)Nc1ccc3ccccc3c1)CCCC2	nt	15	6	nt	nt	nt
COc1ccc(C2(C(=O)N3CCCC(c4ncncc4-c4cc(C)no4)C3)CC2)cc1 (stereo unspecified)	nt	nt	1	nt	nt	nt
Cc1ccc(-c2nc3ncccn3c2NC2CCCCC2)o1	i	16	-12	i	36*	i
O=C(c1ccc(CN2CCCCC2)o1)N1CCCCC1c1nc2ccccc2[nH]1 (stereo unspecified)	nt	nt	2	nt	nt	nt
Cc1cc(NC(=O)CSc2ccc3nnc(-c4ccccc4)n3n2)no1	7.1*	6	5	i	48*	-32*
Cc1ccc(NCc2nnc(SCC(=O)OC(C)C)n2CC2CCCO2)cc1Cl (stereo unspecified)	nt	17	-4	nt	nt	nt
CN(C)CCNC(=O)c1onc(CSc2ccc(F)cc2)c1C(=O)NCCN(C)C	6.7*	7	4	i	17*	-20*
Cc1ccc(OCC(=O)Nc2cc(NC(=O)c3cccs3)ccc2C)cc1	nt	9	-22	nt	nt	nt
COc1ccccc1N=C(C)C1=C(O)CC(c2ccccc2)CC1=O (stereo unspecified)	9.7*	2	-4	i	56*	i
CN(C)Cc1ccc(-c2nc3cccc4c3n2CCNC4=O)cc1	i	12	nt	i	51*	-38*
CCN1CCN(c2nc3c(c(=O)[nH]c(=O)n3C)n2CCCc2ccccc2)CC1	i	8	4	i	33*	-54*
OCCN1CCN(c2ncnc3ccc(Br)cc23)CC1	13*	11	-4	i	38*	-30*
COc1ccc(OC)c(C(C)NC(=O)C2CCCN(c3nc4ccccc4n3C)C2)c1 (stereo unspecified)	nt	nt	-4	nt	nt	nt
Clc1cccc(C[n+]2cc(-c3ccccc3)n3c2CCC3)c1	8.8*	10	-24	i	67*	-43*
O=C(c1ccccc1)c1cc([N+](=O)[O-])ccc1N1CCOCC1	i	13	19	i	57*	i
Cc1nc2ccccn2c1C(=O)N/N=C/c1cc(C)n(-c2ccc(Br)cc2)c1C	i	8	-43	i	18*	i
Cc1cc2ccccc2n2c(SCC(=O)NC(C)(C)C)nnc12	nt	3	-32	nt	nt	nt
CCOc1ncccc1C(=O)N1CCN(c2cc(Cl)ccc2C)CC1	14*	1	3	i	45*	i
SMILES	CHT allo act	PGE2 EP2 inh	EP2 mod	CHT inh	CHT act confirm	HEK293 MP dye
O=C(NC1CCCCC1)C(c1cccs1)N(Cc1cccs1)C(=O)c1ccco1 (stereo unspecified)	i	14	10	i	29*	i
CCNc1c(NC(C)=O)c(=O)oc2ccccc12	i	6	23	i	1	i
Cc1ccccc1-c1nnc(NC(=O)C(C)C)s1	nt	13	-22	nt	nt	nt
COc1c(N2C[C@@H]3CCCN[C@@H]3C2)c(F)cc2c(=O)c(C(=O)O)cn(C3CC3)c12	7.8*	25	nt	i	35*	-42*
COc1ccc(CSc2ccc(-c3nc4ccccn4c3NCc3ccccc3)cc2OC)cc1	8.9*	nt	nt	i	31*	i
COc1cccc2cc(C(=O)OC3CCN(C)CC3)c(=O)oc12	6.7*	10	3	i	43*	-38*
Cc1ccccc1C(NC(=O)c1cc2c([nH]c1=O)CCCCC2)c1ccncc1 (stereo unspecified)	nt	11	-95	nt	nt	nt
CN1CCCC1CCNc1ccc2c(=O)c3ccccc3oc2c1 (stereo unspecified)	6.4*	nt	nt	i	53*	-22*
CC(=O)OCCCn1c(C)[n+](C)c2cc(Cl)c(Cl)cc21	9.7*	11	-5	i	67*	-62*
Cc1cc(Nc2cccc(Cl)c2Cl)n2ncnc2n1	i	8	4	i	nt	nt
COC(=O)c1sc(NC(=O)C(C)c2ccccc2)nc1C (stereo unspecified)	6.7*	5	6	i	30*	i
Cc1cc(-c2ccccc2)nc2[n+]1CCN2C	7.5*	13	34	i	61*	-59*
Cc1ccc(Sc2cc(NCCCO)c([N+](=O)[O-])c3nonc23)cc1	i	7	0	i	nt	nt
CCCCn1c(N2CCC(Cc3ccccc3)CC2)nc2c1c(=O)[nH]c(=O)n2C	i	12	22	i	19*	i
COc1ccc(C(=O)NNC(=S)NC(=O)c2ccc(OC)cc2)cc1	i	nt	nt	i	nt	nt
COc1cc(/C=N/Nc2nncc3ccccc23)cc(OC)c1OC	7.6*	nt	nt	i	40*	-48*
CCCCCn1c(-c2ccco2)nc2nc3ccccc3nc21	i	nt	56	i	nt	nt
COc1ccc(C(=O)CSc2nnc(CNC(=O)c3ccco3)n2C)cc1	6.6*	4	27	i	69*	-51*
O=C(CN(C(=O)CNC(=O)c1cccs1)c1ccc(Cl)c(Cl)c1)NC1CCCC1	nt	14	10	nt	nt	nt
COc1ccc(Nc2ccnc3ccccc23)cc1	6.6*	13	6	i	28*	-55*
Cc1ccn2cc(-c3ccc(O)c(O)c3)nc2c1	i	nt	nt	i	36*	-40*
CC(C)(C)OC(=O)COc1cc(OCC(=O)OC(C)(C)C)c2c(=O)cc(-c3ccccc3)oc2c1	8.3*	29	2	i	50*	i
O=C(C[n+]1ccccc1)N/N=C/c1cc(Br)cc(Br)c1O	i	nt	nt	i	nt	nt
